Bioassay records from PubChem.
Most compounds without a hit are left out; they make up all but 2.1% or so of the library.
IEC-6 cytotox = cytotoxicity in IEC-6 intestinal epithelial cells, primary screen, cytotoxicity control for KLF5 inhibitor project, cell-based, luminescence; IEC-6 cytotoxicity, luminescence viability; inhibition, % at 5 µM; actives 0.78% (n = 290,000); in the data active = inhibition above about 22%;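 note: 0% = plate median of test compound wells and 100% = cytotoxic reference compound wells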
APP 5UTR inh = inhibitors of APP translation via 5'UTR reporter, primary screen, APP 5'UTR luciferase, SH-SY5Y cells; actives 0.82% (n = 190,000); inhibition, % at 2 µM; SH-SY5Y APP 5'UTR-luciferase reporter, luminescence;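 active = inhibition above a set limit, derived from the sample mean plus 3 SD, cut at about 45% in these data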
BaF3 parental = parental Ba/F3 cell viability inhibition, counter-screen for JAK2V617F inhibitor project, murine pro-B, CellTiter-Glo luminescence; CellTiter-Glo ATP luminescence; inhibition, % at 5.6 µM; actives 1.1% (n = 220,000); AID 1486, 2009;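 active = inhibition above a per-campaign cutoff, the mean inhibition of all tested compounds plus 3 SD, cut at about 27% in these data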;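 note: 0% = DMSO wells and 100% = JAK Inhibitor I control wells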
KLF5 inh = KLF5 expression inhibitors, primary screen, DLD-1 cells, luminescence; DLD-1 KLF5 promoter-luciferase reporter; inhibition, % at 5 µM; actives 0.23% (n = 290,000);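 active = inhibition above a per-plate limit of that plate's mean compound inhibition plus 3 SD, cut at about 60% in these data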;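 note: 0% = DMSO wells and 100% = LY294002 at 200 µM; higher means less KLF5 promoter-driven luciferase light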
aSyn 5UTR inh = MLPCN primary screen, SNCA 5' untranslated region | alpha-synuclein 5'UTR reporter, inhibitor activity | actives 0.82% (n = 300,000) | AID 1813, 2009 | inhibition, % (tested at 7.5 µM); in the data active = inhibition above about 60%;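 note: H4 neuroglioblastoma cells stably carrying SNCA 5'UTR luciferase fusion; 0% = DMSO wells and 100% = positive control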
Ba/F3 V617F tox = reduced viability of JAK2V617F-dependent Ba/F3 cells, primary screen, JAK2V617F inhibitor project, cell-based, Ba/F3 EpoR-JAK2V617F, luminescence; ATP luminescence; inhibition, % at 5.6 µM; actives 1.1% (n = 220,000);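 active = inhibition above the campaign mean plus 3 SD over all tested compounds, cut at about 24% in these data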;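 note: cytokine-independent growth of Ba/F3 cells driven by EpoR plus mutant JAK2; 0% = DMSO-treated cells and 100% = JAK inhibitor I control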
Numbers without * were called inactive; . = no result given.

SMILES	IEC-6 cytotox	APP 5UTR inh	BaF3 parental	KLF5 inh	aSyn 5UTR inh	Ba/F3 V617F tox
CCN(CC)C(=O)Oc1ccc(Cl)c2cccnc12	0.3	-22.1	5.4	9.6	22.7	0.3
CC(=O)c1ccc(NC(=O)c2cnn3ccccc23)cc1	10.2	-105.3	3.0	54.2	78.9*	0.8
CC(C)CCNCC(O)CON=C1c2ccccc2-c2ccccc21 (configuration not stated)	-0.6	-22.8	5.3	-50.8	86.2*	1.0
CC1(C)S[C@@H]2C(C(=O)OCc3ccccc3)NC(=O)N2C1C(=O)OCc1ccccc1 (some centres not stated)	.	.	.	.	-10.4	.
Oc1c(N=NC(=S)Nc2ccccc2F)c2ccccc2n1Cc1ccccc1Cl	-0.6	16.8	5.3	-10.8	86.8*	3.0
COc1cccc(C(=O)Nc2sc3c(c2C(=O)O)CCCC3)c1	-4.0	.	.	54.8	9.5	.
CC1CN(S(=O)(=O)c2ccc(C(=O)NCCCn3ccnc3)cc2)CC(C)O1 (configuration not stated)	-4.5	18.0	-0.1	-23.4	104.6*	-1.6
O=S(=O)(Nc1nc2ccccc2nc1N1CCc2ccccc2C1)c1ccc(Br)cc1	8.2	-64.3	12.3	-53.8	.	6.7
O=C(N/N=C/c1ccc[nH]1)c1ccc(COc2cccc3cccnc23)cc1	38.7*	46.1*	80.4*	-21.6	104.0*	86.5*
COc1ccc(S(=O)(=O)Nc2cc(SCC(=O)O)c(O)c3ccccc23)cc1	19.9	.	.	-81.5	7.0	.
O=c1c2cc(F)ccc2[nH]c(=S)n1Cc1ccc(F)cc1	-3.8	.	.	-27.7	4.2	.
CC(=O)Nc1nc(NCc2ccccc2Cl)n(-c2ccccc2)n1	-6.3	.	.	-15.9	15.4	.
Cc1c(Cl)cccc1NC(=S)NC(=O)c1cncc(Br)c1	.	.	.	.	-3.8	.
COc1cccc(CNC(=O)Cn2ncc3c(=O)oc4ccccc4c32)c1	-3.6	.	62.2*	-15.0	3.3	61.0*
Cc1ccc(CNC(=O)Cc2ccc(-n3cccc3)cc2)cc1	3.1	24.8	7.6	-18.2	-3.1	4.3
Cc1nc2ccc(CN(C)c3ccc(C(=O)N[C@@H](CCC(=O)O)C(=O)O)s3)cc2c(=O)[nH]1	.	.	.	.	103.1*	.
O=C1c2cccc3c([N+](=O)[O-])ccc(c23)C(=O)N1Cc1cccnc1	5.7	82.4*	36.6*	-13.3	-5.3	41.6*
COc1ccc(-c2sc3ccccc3c2C#CC2(O)CCCCC2)cc1	10.0	.	.	-9.5	22.6	.
Cc1cc(NC(=O)CSc2nc3c(cc2C#N)CCC3)no1	0.5	.	.	-213.2	-27.4	.
O=C(/C=C/c1c[nH]c2ccccc12)c1ccccc1	0.5	-116.8	4.5	-50.6	-330.2	3.0
Brc1ccc(C=Nc2ccc(Nc3ccccc3)cc2)s1	7.3	45.2*	8.2	3.6	12.8	2.2
CCCCNc1c(C(=O)OCC)c(C)nc2c1cnn2CC	.	.	.	.	34.4	.
CCOc1ccc(C(O)(CCC(C)C)C(CN2CCOCC2)c2ccccc2)cc1 (configuration not stated)	-2.9	.	.	-16.1	20.9	.
O=C(Nc1nccs1)C12CC3CC(C1)CC(C(=O)Nc1nccs1)(C3)C2	-12.3	-29.4	23.7	23.4	-49.4	49.9*
Cc1ccc(N2CCN(S(=O)(=O)c3ccc4c(c3)oc(=O)n4C)CC2C)cc1 (configuration not stated)	2.8	.	.	-15.4	7.8	.
SMILES	IEC-6 cytotox	APP 5UTR inh	BaF3 parental	KLF5 inh	aSyn 5UTR inh	Ba/F3 V617F tox
COc1cc(/C=C(/C#N)c2nc3ccccc3[nH]2)ccc1OCC(=O)Nc1ccccc1C(C)C	-2.4	4.8	5.6	1.9	103.5*	-0.6
CCCCCC(C)NC(=S)NC(=O)c1cc(S(=O)(=O)N2CCOCC2)ccc1C (configuration not stated)	3.8	-0.2	41.8*	-2.4	66.2*	-3.6
CCOC(=O)c1[nH]c2ccc(Cl)cc2c1NC(=O)c1nonc1C	-3.6	2.1	0.5	-16.4	-11.2	-1.7
Cc1cccc(C)c1Nc1nnc(SCc2cc([N+](=O)[O-])cc3c2OCOC3)s1	-0.1	47.6*	2.6	-30.7	-19.2	-0.8
NNC(=O)c1nn(-c2ccccc2)cc1O	-2.8	-23.7	5.0	-11.8	83.4*	-3.9
O=C(NN=C1CCCC1)c1n[nH]c2c1CCC2	-0.2	94.0*	6.2	-20.6	20.4	6.2
CCc1c(C)c(C#N)c2nc3ccccc3n2c1-n1nc(C)cc1C	1.2	-20.1	0.1	3.6	-10.8	-2.1
CC(=O)c1c(C)[nH]c(C(=O)COc2cc(C)ccc2C(C)C)c1C	16.7	4.5	40.0*	-10.5	23.0	45.4*
CSC1=C(C#N)C(c2ccc(Cl)cc2)C2=C(CC(C)(C)CC2=O)N1 (configuration not stated)	.	.	.	.	71.1*	.
CN(C)N1C(N)=C(C#N)C(c2ccccc2F)C2=C1CC(C)(C)CC2=O (configuration not stated)	0.5	.	.	4.8	4.5	.
Cc1ccc2nc3c(c(Nc4cccc(O)c4)c2c1)CCC3	7.2	.	.	-7.6	-11.3	.
CC(=O)c1sc(NC(=O)C2COc3ccccc3O2)nc1C (configuration not stated)	0.4	-132.2	0.7	-37.7	61.8*	-1.8
CCOc1ccccc1NC(=O)CN(c1ccc(OC)cc1)S(=O)(=O)c1c(C)noc1C	2.5	88.8*	74.6*	-5.8	59.3	78.5*
CC1CCC(C(C)C)C(OCC[N+](C)(C)C)C1 (configuration not stated)	4.4	11.8	41.9*	2.8	-10.9	37.1*
COc1ccc(NC(=O)Cc2ccccc2F)cn1	5.4	-2.0	1.0	-0.1	-19.6	4.3
O=C(NCCCN1CCOCC1)c1ccc(NC(=O)C2COc3ccccc3O2)cc1 (configuration not stated)	-2.3	-8.4	89.8*	5.3	-15.5	-0.1
Cc1cc(C(=O)COc2cccnc2[N+](=O)[O-])c(C)n1-c1ccccc1F	-7.1	.	-4.5	-30.5	67.5*	-2.4
N#Cc1ccc(OS(=O)(=O)c2ccc(-c3ccon3)s2)cc1	1.7	.	.	-7.6	12.6	.
CC1(C)CC(NS(=O)(=O)c2ccc(C(C)(C)C)cc2)CC(C)(C)N1	-8.4	.	.	-14.5	-1.4	.
COc1ccc(C(=O)NCCNC(=O)c2cnccn2)cc1OC	-0.8	.	.	-17.6	-7.2	.
CCC(C)(C)c1ccc(OCCCC[n+]2ccc(C)cc2)c(C(C)(C)CC)c1	21.4	-21.3	102.9*	34.9	25.0	101.7*
O=C(O)c1ccc(NS(=O)(=O)c2ccc(Cl)c(C(=O)Nc3ccccc3[N+](=O)[O-])c2)cc1	6.4	.	.	-40.6	-10.1	.
C/C(=N\NC(=O)CSCc1ccccc1Cl)c1cc(O)ccc1O	-1.7	54.1*	-3.2	-3.2	61.8*	16.1
CN(C)c1cc[n+](CC(=O)N2c3ccccc3Sc3ccccc32)cc1	3.3	3.0	37.3*	-0.8	.	23.8*
Cc1n[nH]c(C)c1C(=O)CC1(O)C(=O)N(Cc2ccccc2)c2ccc(Br)cc21 (configuration not stated)	0.7	7.7	10.7	1.1	10.4	1.4
Cc1ccc(C(=O)/C=C\C(=O)c2ccc(C)cc2)cc1	-3.3	88.0*	3.1	-7.8	-63.3	-2.2
O=C(O)c1ccc(Cl)cc1Nc1nc2cc(Cl)ccc2o1	-0.8	.	.	-23.8	1.1	.
